Inconclusive results are not listed. Active and inactive are the calls of the source. Unless noted, the call rests on the fitted dose curve; in most records, active means well fitted curve in the direction sought with a large enough effect; inconclusive means small, poorly fitted or top-dose-only effect, or another doubt; inactive means no such curve, though single readings can be large; an effect the other way counts as inactive or inconclusive.

Experiment [1] in a line: AP1 Signaling Pathway (AID 357; active means well fitted curve in either direction with a large enough effect, not every such curve was filed as active; further: on the % scale 0 is the no-effect control and ±100 the full control effect). The gist of the method:
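AP-1-bla ME-180 cells with beta-lactamase reporter under AP-1 response element, stimulated with EC50 EGF; compounds titrated, 5 hours at 37 degrees Celsius. CCF4 read at 460/530 nm ratio; positive and negative modulators judged by AC50.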

For experiment [2], the target named is Cytochrome P450 1A2 (Homo sapiens) (UniProt P05177). Briefly: p450-cyp1a2 (AID 410; calls by dose curve; further: potency means the concentration at half of the fitted maximal effect). The gist of the method:
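Human CYP1A2 (20nM) demethylated Luciferin-ME at its Km (100uM) in 100mM KPO4. After 10 min compound preincubation, NADPH regeneration ran the reaction 60 min at room temperature. Luciferin was read by luminescence, normalized to 57 uM furafylline.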

Experiment [3] can be described thus: NFAT Signaling Pathway (AID 444; active means well fitted curve in either direction with a large enough effect, not every such curve was filed as active;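 further: carbachol stimulus at about its EC50 of 1 µM final; on the % scale 0 is the no-effect control and ±100 the full control effect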). Particulars: Jurkat NFAT-bla M1, carbachol, beta-lactamase ratio, 5 h; at 17.2 µM (top of the series) unless noted. The essentials: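 Jurkat cells carrying an NFAT-driven β-lactamase reporter and co-transfected muscarinic M1 receptor were treated with compound plus carbachol (1 uM final, an EC50 level) for 5 h at 37 °C. CCF4 loading followed for 1 h at RT; 460/530 nm ratio gave %activity.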

Experiment [4] is described as follows: Stat Signaling Pathway (AID 446; active means well fitted curve in either direction with a large enough effect, not every such curve was filed as active;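 further: ME-180 cervical cancer cells given 40 pM IL-6 alongside compound; SIE-controlled beta-lactamase reporter measured as 460/530 nm FRET emission ratio; on the % scale 0 is the no-effect control and ±100 the full control effect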). The essentials: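 Reporter line: ME-180 cervical carcinoma, SIE-beta-lactamase. Treatment: compound with 40 pM IL-6, 5 hrs, 37 C, in low-serum OPTI-MEM with 10 mM HEPES pH 7.3. Detection: 460/530 nm fluorescence.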
For experiment [5], the target named is Glucocorticoid receptor (Homo sapiens) (UniProt P04150). Briefly: GR-GFP Redistribution (AID 450;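 active means compounds whose dose series gives a full or clear partial fitted curve of increased nuclear translocation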; further: potency means the concentration at half of the fitted maximal effect). Particulars: U2OS GR-GFP nuclear translocation, laser cytometry, 2 h.
Glucocorticoid receptor (Homo sapiens), sequence (P04150 whole entry, looked up): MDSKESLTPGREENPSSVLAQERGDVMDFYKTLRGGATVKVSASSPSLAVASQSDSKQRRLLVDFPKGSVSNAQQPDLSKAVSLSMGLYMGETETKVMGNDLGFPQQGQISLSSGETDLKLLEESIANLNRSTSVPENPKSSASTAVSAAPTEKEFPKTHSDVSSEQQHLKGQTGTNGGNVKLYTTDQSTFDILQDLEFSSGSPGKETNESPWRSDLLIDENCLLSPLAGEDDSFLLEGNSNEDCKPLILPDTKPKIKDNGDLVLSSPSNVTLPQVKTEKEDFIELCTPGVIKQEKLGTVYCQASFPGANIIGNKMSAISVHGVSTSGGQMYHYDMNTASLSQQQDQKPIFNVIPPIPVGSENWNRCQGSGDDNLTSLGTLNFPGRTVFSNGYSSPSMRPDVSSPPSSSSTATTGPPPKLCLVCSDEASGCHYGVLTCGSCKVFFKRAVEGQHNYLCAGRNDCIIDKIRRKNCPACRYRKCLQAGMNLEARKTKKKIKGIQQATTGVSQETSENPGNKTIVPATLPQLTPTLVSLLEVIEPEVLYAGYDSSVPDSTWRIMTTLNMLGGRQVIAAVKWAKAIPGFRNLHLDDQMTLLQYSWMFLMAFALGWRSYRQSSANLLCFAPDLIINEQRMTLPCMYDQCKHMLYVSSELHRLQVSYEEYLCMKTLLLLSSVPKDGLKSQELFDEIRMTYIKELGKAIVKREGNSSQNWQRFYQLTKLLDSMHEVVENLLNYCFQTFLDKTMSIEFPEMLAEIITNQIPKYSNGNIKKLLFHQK
The target is the same in experiment [6]. Briefly: GR-EFC Redistribution (AID 451; calls by dose curve; further: potency means the concentration at half of the fitted maximal effect). Particulars: CHO-K1 GR-EFC translocation, beta-gal luminescence, 2 h. The gist of the method:
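CHO-K1 cells stably expressing nuclear-localized β-gal enzyme acceptor and GR fused C-terminally to the enzyme donor fragment; ligand-driven nuclear translocation restores β-gal by complementation. Compounds titrated up to 46 uM final, 2 h at 37 °C; luminescence read.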

Experiment [7] has as its target Mitogen-activated protein kinase 10 (Mus musculus) (UniProt Q61831). Briefly: JNK3 AlphaScreen Assay (AID 530; active means well fitted curve in either direction with a large enough effect, not every such curve was filed as active;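 further: kinase came from lysate of stimulated human HepG2 cells; signal reports phosphorylation of biotinylated GST-cJun 1-79 at Ser73 with 10 µM ATP; on the % scale 0 is the no-effect control and ±100 the full control effect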). The essentials:
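JNK3 came from HepG2 lysates pre-activated with IL-1beta and TNF-alpha and phosphorylated biotinylated GST-cJun (1-79) at 10 uM ATP, pH 7.6, room temperature. Compounds were titrated. AlphaScreen signal used anti-phospho-cJun (Ser73) antibody.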

In experiment [8] the target is 3',5'-cyclic-AMP phosphodiesterase 4B (Homo sapiens) (UniProt Q07343). Briefly: qHTS Assay for Inhibitors of PDE-IV (AID 607; active means well fitted activation curve with a large enough effect in the main read-out, with a control signal flat, not every such curve was filed as active; further: % of control where 0% means no effect). The essentials: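 Cell-based read-out of cAMP via a modified cyclic nucleotide-gated channel and membrane potential dye (535/590 nm) in HEK293 cells expressing PDE4 endogenously. Compounds tested up to 22.9 uM final; 100 uM RO 20-1724 reference.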
3',5'-cyclic-AMP phosphodiesterase 4B (Homo sapiens), sequence (Q07343 whole entry, looked up): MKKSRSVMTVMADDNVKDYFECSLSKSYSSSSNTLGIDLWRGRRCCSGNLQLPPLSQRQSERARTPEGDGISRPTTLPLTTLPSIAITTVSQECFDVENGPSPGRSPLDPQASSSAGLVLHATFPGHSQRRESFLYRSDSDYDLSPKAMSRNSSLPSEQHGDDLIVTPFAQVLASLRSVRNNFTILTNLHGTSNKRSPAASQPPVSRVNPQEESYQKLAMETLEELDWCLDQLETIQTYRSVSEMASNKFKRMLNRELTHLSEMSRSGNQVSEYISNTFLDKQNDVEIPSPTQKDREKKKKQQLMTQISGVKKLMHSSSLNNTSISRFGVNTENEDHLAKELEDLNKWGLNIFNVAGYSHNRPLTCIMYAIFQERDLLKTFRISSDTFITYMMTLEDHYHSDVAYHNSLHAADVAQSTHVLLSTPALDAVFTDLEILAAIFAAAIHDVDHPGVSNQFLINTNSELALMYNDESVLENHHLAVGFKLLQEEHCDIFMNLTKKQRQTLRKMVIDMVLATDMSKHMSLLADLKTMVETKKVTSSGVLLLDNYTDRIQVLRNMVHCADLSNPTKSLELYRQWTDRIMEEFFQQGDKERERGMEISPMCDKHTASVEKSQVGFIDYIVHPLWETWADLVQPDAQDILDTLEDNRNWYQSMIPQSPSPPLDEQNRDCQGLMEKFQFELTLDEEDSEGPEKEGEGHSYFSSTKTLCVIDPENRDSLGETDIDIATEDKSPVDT

Experiment [9] in a line: qHTS Assay for Lipid Storage Modulators (AID 1519; calls by dose curve). Particulars: Drosophila S3 cells, BODIPY lipid droplet/cell ratio, laser cytometry, cells loaded with oleic acid; for activity change, negative = inhibition: at 25.7 µM (top of the series). The essentials:
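Cells seeded at 5,000 per well were treated with compounds over a concentration series and loaded with oleic acid (400 uM, as added). Lipid droplet fluorescence (488 nm excitation, 500-530 nm channel) was read by laser-scanning cytometry and normalized to 20 uM Triacsin C.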
On the technique in general: In qHTS, concentration-response curves come from the screen itself.

The target in experiment [10] is Ubiquitin carboxyl-terminal hydrolase 1 (Homo sapiens) (UniProt O94782). Briefly: Inhibitors of USP1/UAF1: Pilot qHTS (AID 504865).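 Further: rhodamine fluorescence freed from ubiquitin-rhodamine substrate followed over time; top concentration of the series differs between compounds; on the % scale 0 is the no-effect control and ±100 the full control effect; nearly all actives have a fitted effect of over 35% in size.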 The gist of the method: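 Kinetic fluorescence assay: 1nM USP1/UAF1, 15 min compound preincubation, then 150nM Ub-Rho; 480/540 nm.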
Ubiquitin carboxyl-terminal hydrolase 1 (Homo sapiens), sequence (O94782 whole entry, looked up): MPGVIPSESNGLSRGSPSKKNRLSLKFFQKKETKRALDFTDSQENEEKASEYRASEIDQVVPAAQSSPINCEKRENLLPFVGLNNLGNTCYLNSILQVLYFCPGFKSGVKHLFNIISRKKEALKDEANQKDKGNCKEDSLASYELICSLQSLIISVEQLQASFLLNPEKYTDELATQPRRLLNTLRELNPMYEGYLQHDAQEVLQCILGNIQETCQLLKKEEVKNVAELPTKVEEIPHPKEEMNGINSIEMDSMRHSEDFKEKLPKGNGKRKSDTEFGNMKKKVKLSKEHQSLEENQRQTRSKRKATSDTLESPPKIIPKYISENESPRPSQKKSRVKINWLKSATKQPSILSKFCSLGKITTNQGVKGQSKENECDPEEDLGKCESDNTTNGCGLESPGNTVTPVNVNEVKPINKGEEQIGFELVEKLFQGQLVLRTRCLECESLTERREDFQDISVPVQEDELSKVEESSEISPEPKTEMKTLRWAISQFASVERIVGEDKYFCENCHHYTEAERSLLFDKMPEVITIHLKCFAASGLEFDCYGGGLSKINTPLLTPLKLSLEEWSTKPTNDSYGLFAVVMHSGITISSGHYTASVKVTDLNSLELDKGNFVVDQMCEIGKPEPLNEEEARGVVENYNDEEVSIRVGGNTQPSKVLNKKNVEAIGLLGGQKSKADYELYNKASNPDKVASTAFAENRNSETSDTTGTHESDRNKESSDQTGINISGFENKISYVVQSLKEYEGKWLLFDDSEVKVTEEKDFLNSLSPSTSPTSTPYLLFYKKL
The target in experiment [11] is ATP-dependent 6-phosphofructokinase (Trypanosoma brucei brucei) (UniProt O15648). Briefly: qHTS Assay to Find Inhibitors of T. brucei phosphofructokinase: hit validation (AID 492961). The essentials:
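Percent activity derived from corrected luminescence, normalized between 0x and 1x enzyme controls, then fitted to concentration-response curves. Conditions: 1.25 nM PFK, 0.1 mM ATP, 0.5 mM F6P, 45 min RT.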

The target of experiment [12] is Luciferin 4-monooxygenase (Photinus pyralis) (UniProt P08659). Briefly: Biochemical firefly luciferase enzyme assay for NPC (AID 624030).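 Further: purified P. pyralis luciferase at 10 nM with luciferin and ATP substrate; 0% = DMSO and -100% = full luciferase inhibition by PTC124 control; nearly all actives have a fitted effect of over 70% in size.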 The essentials: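 Counter-screen for direct inhibition of the luciferase enzyme by approved-drug library compounds, run at 10 nM enzyme in 50 mM Tris acetate (final). Luminescence was read within 5 min of enzyme-buffer addition and normalized to PTC124 versus DMSO (0%).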
Luciferin 4-monooxygenase (Photinus pyralis), sequence (P08659 whole entry, looked up): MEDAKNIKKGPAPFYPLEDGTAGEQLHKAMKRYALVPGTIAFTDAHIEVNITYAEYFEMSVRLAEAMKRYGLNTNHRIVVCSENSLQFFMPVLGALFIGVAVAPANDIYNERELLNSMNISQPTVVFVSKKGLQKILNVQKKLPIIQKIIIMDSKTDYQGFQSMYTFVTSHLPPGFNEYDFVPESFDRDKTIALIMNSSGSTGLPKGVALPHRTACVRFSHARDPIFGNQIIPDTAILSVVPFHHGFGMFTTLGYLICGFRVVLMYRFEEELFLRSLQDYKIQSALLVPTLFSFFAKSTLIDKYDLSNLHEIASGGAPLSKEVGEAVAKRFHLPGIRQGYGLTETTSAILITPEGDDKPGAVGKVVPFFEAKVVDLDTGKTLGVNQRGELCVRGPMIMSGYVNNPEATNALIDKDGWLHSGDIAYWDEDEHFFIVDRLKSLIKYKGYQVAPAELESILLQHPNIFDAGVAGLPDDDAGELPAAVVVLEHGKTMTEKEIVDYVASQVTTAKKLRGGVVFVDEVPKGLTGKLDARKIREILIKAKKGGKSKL

Experiment [13] is described as follows: qHTS profiling for inhibitors of Plasmodium falciparum proliferation (AID 504749).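 Further: 0% = DMSO vehicle and full inhibition = artemisinin control; nearly all actives have a fitted effect of over 60% in size.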 Particulars: P. falciparum in erythrocytes, SYBR Green DNA, 72 h; at 12.8 µM (top of the series); parasite line B. The essentials: (§1)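 P. falciparum-infected erythrocytes (0.3% parasitemia, 2.5% hematocrit final) were exposed to compounds for 72 h at 37 C in 5% CO2, then lysed with SYBR Green buffer overnight at room temperature; parasite DNA fluorescence was normalized to artemisinin and DMSO controls.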

The test system of experiment [14] is 3D7. The description is as above. Particulars: P. falciparum in erythrocytes, SYBR Green DNA, 72 h; series mostly up to 12.8 µM. The essentials: as §1
In experiment [15] the test system is C2A. The experiment is described as above. Particulars: P. falciparum in erythrocytes, SYBR Green DNA, 72 h; series mostly up to 12.8 µM. The essentials: as §1
The test system of experiment [16] is CP217. The description is as above. Particulars: P. falciparum in erythrocytes, SYBR Green DNA, 72 h; series mostly up to 12.8 µM. The gist of the method: as §1
Experiment [17] relates to CP250. The description is as above. Particulars: P. falciparum in erythrocytes, SYBR Green DNA, 72 h; series mostly up to 12.8 µM. The gist of the method: as §1
In experiment [18] the test system is FAB9. Described as above. Particulars: P. falciparum in erythrocytes, SYBR Green DNA, 72 h; series mostly up to 12.8 µM. The essentials: as §1
Experiment [19] deals with JCK. The description is as above. Particulars: P. falciparum in erythrocytes, SYBR Green DNA, 72 h; series mostly up to 12.8 µM. The essentials: as §1
Experiment [20] relates to PC49. The description is as above. Particulars: P. falciparum in erythrocytes, SYBR Green DNA, 72 h; series mostly up to 12.8 µM. The gist of the method: as §1
Where [21] appears, read: measured here: cell count channel max response.
Setting [22] is: measured here: lipid channel max response.

Cytochrome P450 1A2 (Homo sapiens), sequence (P05177 whole entry, looked up): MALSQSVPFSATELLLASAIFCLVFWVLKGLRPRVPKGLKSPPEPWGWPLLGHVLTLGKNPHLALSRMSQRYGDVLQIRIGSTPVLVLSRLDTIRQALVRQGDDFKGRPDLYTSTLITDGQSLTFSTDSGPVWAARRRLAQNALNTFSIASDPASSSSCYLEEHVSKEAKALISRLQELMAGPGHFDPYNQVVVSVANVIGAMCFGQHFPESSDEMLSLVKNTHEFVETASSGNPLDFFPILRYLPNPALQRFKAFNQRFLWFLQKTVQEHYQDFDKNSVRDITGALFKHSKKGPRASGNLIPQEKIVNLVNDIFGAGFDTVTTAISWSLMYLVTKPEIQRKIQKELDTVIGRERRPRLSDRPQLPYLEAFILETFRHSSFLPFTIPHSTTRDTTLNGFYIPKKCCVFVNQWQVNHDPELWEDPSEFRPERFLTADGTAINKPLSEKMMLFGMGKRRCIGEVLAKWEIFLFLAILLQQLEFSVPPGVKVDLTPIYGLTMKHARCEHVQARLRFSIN
ATP-dependent 6-phosphofructokinase (Trypanosoma brucei brucei), sequence (O15648 whole entry, looked up): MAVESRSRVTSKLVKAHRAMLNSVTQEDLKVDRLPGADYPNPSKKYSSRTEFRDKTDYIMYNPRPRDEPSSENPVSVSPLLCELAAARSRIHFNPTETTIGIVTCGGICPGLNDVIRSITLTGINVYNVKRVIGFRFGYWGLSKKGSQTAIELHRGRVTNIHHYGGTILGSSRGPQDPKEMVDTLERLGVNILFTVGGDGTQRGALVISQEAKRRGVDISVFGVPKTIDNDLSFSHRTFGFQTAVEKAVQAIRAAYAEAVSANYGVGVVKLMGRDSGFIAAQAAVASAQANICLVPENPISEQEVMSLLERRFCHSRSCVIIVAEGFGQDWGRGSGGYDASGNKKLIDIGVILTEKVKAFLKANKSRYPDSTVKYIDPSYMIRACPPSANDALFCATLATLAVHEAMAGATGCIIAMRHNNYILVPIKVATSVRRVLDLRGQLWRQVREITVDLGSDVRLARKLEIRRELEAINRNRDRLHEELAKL

In the case of `C[C@@H]1CCc2cc(F)cc3c(=O)c(C(=O)O)cn1c23`, the compound was classed as inactive in experiment [1], in [4] and in experiment [8]. In addition, the Potency in [2] is 12.6 µM (active); in experiment [5], > 20.6 µM (inactive); in experiment [6], > 20.6 µM (inactive). For the same compound, the activity change, negative = inhibition is 7.91% (inactive) in experiment [3] and -0.0799% (inactive) in [9]. Besides, the Potency entry in experiment [7] and in experiment [10] was “inactive” each time. Further, the results for the max response in experiment [9] (setting [21]) and in experiment [9] (setting [22]) were -3% and -1.83%, respectively.

On to `CC[C@@H]1OC(=O)[C@H](C)[C@H](O[C@@H]2C[C@](C)(OC)[C@H](O)[C@H](C)O2)[C@H](C)[C@H](O[C@@H]2O[C@@H](C)C[C@@H](N(C)C)[C@@H]2O)[C@](C)(O)C[C@H](C)C(=NOCOCCOC)[C@H](C)[C@H](O)[C@]1(C)O`, for which the compound was classed as inactive in experiment [1], in [4], in [8] and in [11]. Also, the Potency entry in [2], in experiment [12], in experiment [14], in [15], in experiment [16] and in [17] was “inactive” throughout. The Potency result in experiment [18], in experiment [19] and in experiment [20] was “inactive” each time. The activity change, negative = inhibition was -1.03% (inactive) in experiment [3] and 0.83% (inactive) in experiment [9]. For the same compound, the Potency in experiment [5] and in [6] was > 20.6 µM (inactive) throughout. Besides, the max response in experiment [9] (setting [21]) is -2.35%; in experiment [9] (setting [22]), -1.19%. The activity, negative = inhibition in [13] was -20.4% (inactive).

`C[C@@H]1C(=O)O[C@@H]2C[C@]34[C@H]5C[C@@H](C(C)(C)C)[C@@]36[C@@H](OC(=O)[C@@H]6O)O[C@@]4(C(=O)O5)[C@@]12O`: the compound was classed as inactive in [1], in [4] and in [8]. Further, the Potency entry in experiment [2], in [7] and in [10] was “inactive” each time. The activity change, negative = inhibition in experiment [3] is 0.0686% (inactive); in experiment [9], -0.102% (inactive). Moreover, the Potency in experiment [5] and in [6] was > 20.6 µM (inactive) throughout. Further, the max response is -9.92% in [9] (setting [21]) and -6.41% in experiment [9] (setting [22]).

`CC[N+](CC)(CC)CC[C@](O)(c1ccccc1)C1CCCCC1`: the result in experiment [1], in experiment [4], in experiment [8] and in [11] was inactive. Besides, the Potency entry in experiment [2], in experiment [7], in experiment [10], in [12], in experiment [14] and in experiment [15] was “inactive” in each case. For the same compound, the Potency result in [16], in [17], in [19] and in experiment [20] was “inactive” each time. For the same compound, the activity change, negative = inhibition was -68.8% (active) in experiment [3] and -1.33% (inactive) in experiment [9]. The Potency in experiment [5] and in experiment [6] was > 20.6 µM (inactive) in each case. Also, the max response in experiment [9] (setting [21]) is -17.2%; in [9] (setting [22]) it was -19.8%. Besides, the activity, negative = inhibition in experiment [13] was -24.4% (inactive).

With `CC(=O)N[C@@H](CC(=O)O)C(=O)O`, the compound was called inactive in experiment [1], in experiment [4] and in experiment [8]. Also, the Potency result in [2], in experiment [7] and in experiment [10] was “inactive” each time. The activity change, negative = inhibition was -10.7% (inactive) in experiment [3] and -1.04% (inactive) in experiment [9]. The Potency in [5] and in experiment [6] was > 20.6 µM (inactive) each time. Further, the max response in experiment [9] (setting [21]) is -3.12%; in experiment [9] (setting [22]) it was -4.28%.

On to `Cc1n[nH]c(=O)[nH]c1=O`, for which the compound was classed as inactive in experiment [1], in experiment [4] and in [8]. The Potency result in experiment [2], in experiment [7] and in experiment [10] was “inactive” each time. Further, the values for the activity change, negative = inhibition in [3] and in experiment [9] were -10% (inactive) and 1.08% (inactive), respectively. Further, the Potency in experiment [5] and in experiment [6] was > 20.6 µM (inactive) in each case. Further, the max response was -2.21% in experiment [9] (setting [21]) and -2.22% in experiment [9] (setting [22]).
